This is a sample that favours compounds with a hit; in the whole collection about 4.8% have one here.
S2 tox: viability counter-screen for ATXN expression inhibitors. hit rate 0.49% among 400,000. AID 651635. Potency, µM (top dose mostly 56.7 µM), hits mostly cytotoxic. S2 cells (HEK-293 line with an ATXN2-luciferase reporter) viability, CellTiter-Fluor protease fluorescence, 24 h; note: potency is the fitted concentration of half-maximal effect; nearly all actives have a fitted effect of over 40% in size
ATXN2 expr inh: inhibitors of ATXN2 expression; HEK-293 ATXN2-luciferase reporter, luminescence, 24 h; Potency, µM (doses to about 57 µM), for inactives: at the highest dose activity change, negative = inhibition, actives largely listed as inhibitors; hit rate 0.72% among 360,000; note: potency is the fitted concentration of half-maximal effect; % is set by controls: 0 for no effect and ±100 for the full control effect; nearly all actives have a fitted effect of over 55% in size
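qHTS (up to 57 uM final) was run with 24 h compound exposure of reporter cells at 37 °C. Each well was multiplexed: SteadyGlo luminescence measured ATXN2-luciferase expression after a fluorogenic Gly-Phe-AFC viability readout (25 uM final).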
HepG2 tox-1: HepG2 cytotoxicity, counter-screen for TGF-b inhibitors | HepG2 CAGA-GFP viability, ATP luminescence, 18 h | Potency, µM (top dose mostly 46.1 µM), for inactives: at the top dose activity change, negative = cytotoxicity, hits mostly cytotoxic | hit rate 0.76% among 410,000; note: potency is the fitted concentration of half-maximal effect
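HepG2 CAGA-GFP cells (1000/well, DMEM with 1% FBS) received compound, then TGF-beta at 500 pg/mL final, and were incubated 18 hours at 37 degrees C. Viability was read by CellTiter-Glo luminescence. Media-only wells were set as complete cell-killing and DMSO as no toxicity.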
DRD3 antagonist: D3 dopamine receptor (human) antagonism | P35462 | D3R cells, DiscoveRx beta-arrestin luminescence, antagonist mode; hits give low values | max response, negative = inhibition, % | hit rate 2.5% among 360,000 | AID 652054; in the data active = max response below about -50%; inconclusive = no clear call, values can overlap the other calls; note: % is set by controls: 0 for no effect and ±100 for the full control effect
Target sequence (P35462 whole entry, looked up): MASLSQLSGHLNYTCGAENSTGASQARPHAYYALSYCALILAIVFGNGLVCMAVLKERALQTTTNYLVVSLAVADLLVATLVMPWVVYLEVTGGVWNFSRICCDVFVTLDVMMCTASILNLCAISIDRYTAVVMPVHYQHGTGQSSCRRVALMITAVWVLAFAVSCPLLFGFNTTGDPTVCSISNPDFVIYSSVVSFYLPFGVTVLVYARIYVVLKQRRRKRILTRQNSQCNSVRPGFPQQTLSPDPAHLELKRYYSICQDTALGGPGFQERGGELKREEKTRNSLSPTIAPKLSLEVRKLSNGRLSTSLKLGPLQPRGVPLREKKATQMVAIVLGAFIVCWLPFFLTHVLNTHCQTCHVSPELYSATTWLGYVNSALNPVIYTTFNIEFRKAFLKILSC
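Cells plated overnight at 1500 cells/well, then exposed to library compounds with dopamine controls for 90 minutes at 37 degrees C. DiscoveRx reagent added for 30–60 minutes at room temperature; luminescence read, quantitative HTS format.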
D3 ag: agonists of human D3 dopamine receptor; D3R DiscoveRx beta-arrestin cells, luminescence, 90 min; max activation, %; hit rate 0.58% among 410,000; in the data active = max activation above about 30%; note: 0% is about no effect
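Cells at 1500/well, incubated overnight, then treated with pinned compounds (dopamine as control) for 90 min at 37 degrees C. DiscoveRx reagent added for 30 - 60 minutes at room temperature; luminescence read.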
TGFb SMAD3 inh: TGF-b pathway inhibition | HepG2 CAGA-GFP TGF-b/SMAD3 reporter, GFP fluorescence, 18 h; TGF-beta stimulated, 500 pg/mL final | Potency, µM (series often up to 46.1 µM), without a hit: at the top dose activity, negative = inhibition, most hits filed as inhibitors | AID 588855 | hit rate 1.2% among 410,000; note: potency is the fitted concentration of half-maximal effect; % is set by controls: 0 for no effect and ±100 for the full control effect; nearly all actives have a fitted effect of over 65% in size
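Using HEPG2 CAGA-GFP reporter cells at 1000 cells/well, we pinned test compounds, stimulated with recombinant TGF-beta (500 pg/mL final) and measured total well GFP after 18 h.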
TGFb confirm: confirmation of TGF-b signaling inhibitors in HepG2 reporter cells; AID 720534; HepG2 CAGA-GFP TGF-b reporter, GFP fluorescence, 18 h; cells stimulated with TGF-beta, 500 pg/mL; Potency, µM (highest dose often 46.1 µM), for the others: at the top dose activity, negative = inhibition, most hits filed as inhibitors; shares compounds with TGFb SMAD3 inh; hit rate 63% among 1,600; note: potency is the fitted concentration of half-maximal effect; % is set by controls: 0 for no effect and ±100 for the full control effect; nearly all actives have a fitted effect of over 65% in size
HepG2 tox-2: toxic to HepG2 cells in TGF-b counterscreen | shares compounds with TGFb SMAD3 inh | HepG2 CAGA-GFP viability, ATP luminescence, 18 h; cells stimulated with TGF-beta, 500 pg/mL | Potency, µM (titrated, usually from 46.1 µM), without a hit: at the highest dose activity, negative = cytotoxicity, actives largely listed as inhibitors | hit rate 27% among 1,600; note: potency is the fitted concentration of half-maximal effect; % is set by controls: 0 for no effect and ±100 for the full control effect; nearly all actives have a fitted effect of over 70% in size
TGFb CCL64 inh: TGF-b inhibition, CCL64 orthogonal assay | AID 720536 | CCL64 CAGA-GFP reporter, TGF-b stimulated, GFP fluorescence, 18 h | shares compounds with TGFb SMAD3 inh | Potency, µM (titrated, usually from 46.1 µM), for the others: top-dose activity, negative = inhibition, most hits filed as inhibitors | hit rate 41% among 1,600; note: potency is the fitted concentration of half-maximal effect; nearly all actives have a fitted effect of over 65% in size
TGFb COP inh: blocks TGF-b signaling in HepG2 COP reporter. shares compounds with TGFb SMAD3 inh. HepG2 COP-GFP TGF-b reporter, GFP fluorescence, 18 h; cells stimulated by added recombinant TGF-beta. Potency, µM (highest dose often 46.1 µM), without a hit: at the top dose activity, negative = inhibition, hits mostly inhibitors. hit rate 3% among 1,600. AID 720537; note: potency is the fitted concentration of half-maximal effect; nearly all actives have a fitted effect of over 70% in size
An asterisk follows results filed as active; i = inactive; ? = inconclusive; · = no result given. Unless noted, calls come from the whole dose curve; as a rule, active = well fitted curve in the direction sought with a large enough effect; inconclusive = small, poorly fitted or top-dose-only effect, or another doubt; inactive = no such curve, though single readings can be large; an effect the other way counts as inactive or inconclusive.

SMILES | S2 tox | ATXN2 expr inh | HepG2 tox-1 | DRD3 antagonist | D3 ag | TGFb SMAD3 inh | TGFb confirm | HepG2 tox-2 | TGFb CCL64 inh | TGFb COP inh
Cc1ccc(Cc2c(-c3cccc(Cl)c3)nc3ccc(C)cn23)cc1 | ? | -36% | -10% | 5 | 3 | 10µM* | 18µM* | ? | ? | 55%
COc1cccc2c1C(=O)c1c(O)c3c(c(O)c1C2=O)C[C@](O)(C(C)=O)C[C@H]3O[C@@H]1C[C@@H](N)[C@@H](O)[C@@H](C)O1 | ? | ? | -86% | 0 | -38 | 1µM* | 1µM* | 0.52µM* | 4.1µM* | ?
Cc1ccc(-c2ccc(CN3C(C(C)C)C(=O)N(Cc4cn(CCC5OCCO5)nn4)CCS3(=O)=O)cc2)c(C)c1 (configuration not stated) | ? | ? | -76% | -8 | -5 | 11µM* | 23µM* | ? | 23µM* | -21%
CCOc1ccc(NC(=O)CSc2oc(-c3ccco3)nc2S(=O)(=O)c2ccc(Cl)cc2)cc1 | i | -8% | 6% | · | -11 | 2% | · | · | · | ·
Cc1cccc(C)c1NC(=O)c1ccc(-c2ccc(Cl)cc2Cl)o1 | i | -17% | -10% | -29 | -5 | ? | · | · | · | ·
COc1ccc(OC)c(NC(=O)c2cnn(-c3ccc(C)cc3)c2C2CCNCC2)c1 | i | -2% | -40% | · | -12 | -1% | · | · | · | ·
C=C1C=C(C(F)F)n2ncc(C(=O)N3CCN(c4ccccc4)CC3)c2N1 | · | · | 2% | · | · | 5% | · | · | · | ·
O=C(CCC1N=C2c3ccccc3N=C(SCc3cccc(F)c3)N2C1=O)NCc1cccs1 (configuration not stated) | · | · | 0% | · | 3 | 13% | · | · | · | ·
Fc1ccccc1C1c2cccn2CCN1C(=S)Nc1cccc(Br)c1 (configuration not stated) | i | · | -2% | -4 | -2 | 4% | · | · | · | ·
OC[C@@H]1CN(Cc2ccc(-c3ccccc3)cc2)C[C@H](n2cnc3c(Nc4ccccc4)ncnc32)O1 | i | ? | -23% | 72 | 23 | 10µM* | 8.2µM* | ? | ? | 26%
Cc1nn(-c2cccc(Cl)c2)c2nc(C(F)(F)F)[nH]c(=O)c12 | ? | ? | -21% | 34 | 6 | 11µM* | 6.5µM* | 8.2µM* | 2.9µM* | 36%
CCOC(=O)c1[nH]c(C)c(CCC(=O)NCc2ccc(N(C)C)cc2)c1C | i | 3% | 10% | · | -12 | 2% | · | · | · | ·
COc1cc(/C=N/n2c(SC)nnc(C(C)(C)C)c2=O)ccc1O | i | 12% | -13% | 1 | 6 | 3.2µM* | ? | 11% | -5% | 2%
O=C(CSC1=NNC(c2ccccn2)S1)Nc1ccc(C(F)(F)F)cc1 (configuration not stated) | i | ? | -23% | -7 | 16 | ? | -20% | -22% | ? | -1%
Cc1c(C(=O)Nc2nonc2-c2ccc(F)cc2)oc2ccc(F)cc12 | ? | 28µM* | -28% | 16 | 3 | 11µM* | 13µM* | ? | ? | 56%
CN1CCCC(CNC(=O)c2cnn(-c3ncc4c(n3)-c3ccccc3CC4)c2C2CC2)C1 (configuration not stated) | i | · | · | · | · | · | · | · | · | ·
COC(=O)[C@@]1(Cc2ccccc2)[C@H]2C(=O)N(Cc3ccccc3)C(=O)[C@H]2[C@H]2CN=C(SCC3CC3)N21 | ? | -17% | -15% | 20 | 15 | 11µM* | ? | ? | ? | 37%
CC(=O)Nc1ncnc2c1c(-c1ccc(Cl)cc1)nn2C(C)(C)C | ? | ? | -37% | 4 | -10 | 3.5µM* | 2.6µM* | ? | ? | ?
CC(C)(C)C(=O)NCCCc1nc2ccccc2n1CCCOc1ccc(Cl)cc1 | i | -31% | -17% | 7 | -12 | 13µM* | 12µM* | -14% | ? | 11%
Cn1c(-c2ccccc2F)cc2onc(-c3ccccc3)c2c1=O | i | -10% | -20% | -30 | -60 | ? | · | · | · | ·
Cc1cccc(Cn2cnc3c(cnn3C(C)(C)C)c2=O)c1F | · | · | -22% | · | · | -2% | · | · | · | ·
Cc1ccccc1CNCc1c(C(=O)O)c(C)n(Cc2ccc(F)cc2Cl)c1C | i | 6% | -36% | · | -4 | ? | · | · | · | ·
O=C(CSc1nnc(-c2cnccn2)n1Cc1ccco1)c1ccccc1 | · | · | -5% | 22 | 1 | -26% | · | · | · | ·
Cc1ccc(CN(C(=O)COc2ccc(Br)cc2)c2ccccn2)o1 | i | 32% | -12% | · | 0 | -19% | · | · | · | ·
Cc1ccc(NC(=O)c2nc(S(=O)(=O)Cc3ccccc3C)ncc2Cl)cc1C | ? | ? | 16µM* | -74* | -32 | 7.1µM* | 3.3µM* | 10µM* | 3.7µM* | ?
CCO[C@@H]1OC(C(=O)NCc2nc3ccccc3[nH]2)=C[C@H](C(C)(C)C)[C@H]1CCCO | ? | 4% | -5% | -14 | -2 | 1.6µM* | ? | 6% | ? | -25%
COC(=O)C(=Cc1ccc(OCc2ccc([N+](=O)[O-])cc2)c(OC)c1)C(=O)OC | ? | ? | -62% | -4 | -13 | ? | · | · | · | ·
O=C(Nc1ccc(F)cc1)Nc1cc(OCC(F)(F)F)cc(OCC(F)(F)F)c1 | ? | 11µM* | 8.9µM* | 10 | 6 | 4µM* | 6.5µM* | ? | 7.3µM* | 47%
